Calb FLC: affects C. albicans growth with fluconazole. C. albicans CaCi-2 (fluconazole-resistant clinical isolate) + fluconazole, Alamar Blue growth, 48 h. growth inhibition, % (test concentration not listed). 300,000 compounds, 0.57% hits. AID 1979;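 active means growth inhibition above about 58% in most replicates, limit read from the data, passing the limit was not always enough; inconclusive means exactly half the replicates above a set limit; inactive means most replicates below a set limit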;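 further: all wells also contain fluconazole at 8 µg/ml as a sub-toxic cotreatment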
MPTP inh: inhibitors of mitochondrial permeability transition pore | isolated mouse mitochondria, Ca2+ swelling absorbance, 30 min | inhibition, % at 10 µM | 360,000 compounds, 1.4% hits;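 active means inhibition of 50% or more, scaled per plate between neutral and stimulator controls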
CSC inhib: cancer stem cell inhibition; inhibition, % at 7.5 µM; 300,000 compounds, 1.1% hits; cancer stem cell-like cells viability, luminescence; AID 2717; in the data active means inhibition above about 75%; inconclusive means no clear call, values can overlap the other calls; tested in HMLE shEcad cells
Beta cell apopt: beta cell apoptosis inhibition | INS-1E cytokine-induced death, ATP luminescence, 48 h; percent of positive-control rescue, neutral wells zero | protection from apoptosis, % (concentration not given with the values) | 300,000 compounds, 0.8% hits;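 active means Every replicate reaches about 75%, or at least half do and their mean reaches it too, limit read from the data; inconclusive means At least half of replicates reach the limit but their mean does not; inactive means Under half of replicates reach the limit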;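 further: higher means more ATP so stronger rescue from cytokine killing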
Mdm2-MdmX inh: human Mdm2/MdmX binding inhibition | O15151+Q00987 | SaOS-2 split-luciferase Mdm2/MdmX complementation, luminescence | inhibition, % at 8 µM | 330,000 compounds, 3% hits;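 active means inhibition of at least 50% at 8 µM in the primary screen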
Target sequence (O15151 whole entry, looked up): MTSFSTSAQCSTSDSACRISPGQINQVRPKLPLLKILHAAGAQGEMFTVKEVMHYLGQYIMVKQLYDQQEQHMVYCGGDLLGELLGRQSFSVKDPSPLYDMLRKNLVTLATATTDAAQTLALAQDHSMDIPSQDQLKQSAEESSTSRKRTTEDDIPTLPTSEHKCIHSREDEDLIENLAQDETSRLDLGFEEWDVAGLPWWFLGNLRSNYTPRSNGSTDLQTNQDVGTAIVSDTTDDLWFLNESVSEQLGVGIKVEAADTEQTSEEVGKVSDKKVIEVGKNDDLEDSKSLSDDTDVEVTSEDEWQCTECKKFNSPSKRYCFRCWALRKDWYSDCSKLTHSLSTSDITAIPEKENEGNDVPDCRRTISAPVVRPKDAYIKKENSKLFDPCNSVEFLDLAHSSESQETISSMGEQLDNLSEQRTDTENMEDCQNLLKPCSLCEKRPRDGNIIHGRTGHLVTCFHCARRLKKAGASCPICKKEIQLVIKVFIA
Target sequence (Q00987 whole entry, looked up): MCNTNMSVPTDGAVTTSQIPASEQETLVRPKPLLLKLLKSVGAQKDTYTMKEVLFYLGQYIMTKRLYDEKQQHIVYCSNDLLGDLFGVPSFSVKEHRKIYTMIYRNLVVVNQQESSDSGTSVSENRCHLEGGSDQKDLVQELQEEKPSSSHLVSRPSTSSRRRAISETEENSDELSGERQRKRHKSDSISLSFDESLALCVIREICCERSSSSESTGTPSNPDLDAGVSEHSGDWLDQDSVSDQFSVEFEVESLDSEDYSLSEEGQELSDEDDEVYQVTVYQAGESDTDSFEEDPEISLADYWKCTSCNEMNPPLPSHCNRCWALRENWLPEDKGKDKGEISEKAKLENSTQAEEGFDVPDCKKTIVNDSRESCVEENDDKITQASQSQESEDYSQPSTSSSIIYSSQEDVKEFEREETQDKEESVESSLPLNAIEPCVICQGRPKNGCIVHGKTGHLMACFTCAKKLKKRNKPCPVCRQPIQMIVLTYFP
Mdm2-MdmX conf: human Mdm2/MdmX binding inhibition, confirmed; shares compounds with Mdm2-MdmX inh; luminescent assay; inhibition, % at 8 µM; 10,000 compounds, 55% hits; AID 489028; in the data active means inhibition above about 40%
Full FLuc ctr: inhibits full-length luciferase, flagging false Mdm2/MdmX hits; shares compounds with Mdm2-MdmX inh; SaOS-2 full-length luciferase counterscreen, luminescence; inhibition, % at 8 µM; 6,200 compounds, 77% hits;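 active means mean inhibition at 8 µM reaching about 37%, which flags the compound as non-specific, limit read from the data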;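 further: p53-null SaOS-2 cells with luciferase driven by a doxycycline-inducible promoter; compound on cells about two nights before reading with doxycycline added after day one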
Numbers stand for hits; . = inactive; ? = inconclusive; / = not tested or not shown. Shown are actives, neighbours in structure and some others; about 4.8% of the full set was active somewhere.

SMILES	Calb FLC	MPTP inh	CSC inhib	Beta cell apopt	Mdm2-MdmX inh	Mdm2-MdmX conf	Full FLuc ctr
CC(C)NC(=O)C1(C)CN(S(C)(=O)=O)CC(=O)N1CCOc1ccccc1 (stereo not drawn)	/	.	/	/	/	/	/
COc1ccccc1C(CCNCc1ccc(N(C)C)cc1)c1ccc(OC(C)C)cc1 (stereo not drawn)	.	.	103	114	97	58	57
O=C(c1ccc(Cl)cc1)c1cc([N+](=O)[O-])ccc1N1CCOCC1	?	.	.	.	65	52	81
CCCOc1ccc(F)cc1-c1cc(C(=O)NCc2ccco2)[nH]n1	/	.	/	/	/	/	/
CNC(=O)c1c(NC(=O)c2cc(-c3cc(C)c(C)cc3O)n[nH]2)sc2c1CCCC2	.	/	.	.	50.1	.	/
Nc1nc(/C=C/c2cccnc2)nc(-c2ccccc2O)n1	.	.	.	.	75.8	73.2	64.0
COc1cccc(/C=N/NC(=O)CNC(=O)COc2cccc(C)c2)c1O	.	.	.	.	54.3	46.7	44.8
CC(=O)c1c(C(C)=O)c(C)n(-c2cccc([N+](=O)[O-])c2)c1C	.	.	.	.	.	/	/
CCCCn1c(CN2CCN(c3cccc(Cl)c3)CC2)nc2c1c(=O)n(C)c(=O)n2C	.	.	.	.	.	/	/
CN(C(=O)c1ccccc1[N+](=O)[O-])c1ccccc1C(=O)NCc1ccccc1	.	.	.	.	.	/	/
O=C(N/N=C\c1ccc(Cl)s1)c1ccc(Cn2cccn2)o1	.	.	.	.	.	/	/
CCn1c(=O)cc(OCC(=O)NCCc2ccc(OC)c(OC)c2)c2ccccc21	.	.	.	.	.	/	/
O=C(/C=C/c1ccco1)NC(=S)Nc1nc(-c2ccc3ccccc3c2)cs1	.	.	76	.	78	45	48
COc1ccc2c(c1)CC/C2=N\OC(=O)c1ccccc1C	.	.	.	/	100.3	.	.
O=C(CNC(=O)c1ccccc1)N/N=C/c1cc(Br)ccc1O	.	.	.	.	.	/	/
O=C(Oc1ccccc1C(=O)Oc1ccccc1)c1cccnc1	.	.	.	.	52	.	/
CCOC(=O)[C@]12CCC=C1N(Cc1cccc3ccccc13)C(=O)[C@H](CC(=O)NCc1ccc(OC)c(OC)c1)C2	/	.	/	/	/	/	/
Cc1ccc2[nH]c(=O)c(CN(Cc3ccco3)S(=O)(=O)c3c(C)ccc4nsnc34)cc2c1	.	.	.	.	55	.	/
Cc1ccc(CN(C)C(=O)CN2C(=O)NC(c3ccccc3)(c3ccccc3)C2=O)c(C)c1	/	.	.	.	.	/	/
CC(C)Cc1nc2oc3c(NCC4CCCO4)ncnc3c2c2c1CCC2 (stereo not drawn)	.	.	.	/	53	55	75
Oc1ccc(CN2CCCc3ccccc32)c2cccnc12	.	.	.	103	79	76	43
Cc1ccc(C(=O)Nc2sc(C)c(-c3ccccc3)c2C(N)=O)cc1[N+](=O)[O-]	.	.	.	.	72	.	/
COCCCN1C(=O)C(CC(=O)NCCCN(C)C)CC(C(=O)N(C(C)C)C(C)C)=C1C (stereo not drawn)	/	.	/	/	/	/	/
COc1cc(/C=C(/C#N)c2nc3ccccc3[nH]2)ccc1Oc1ncccc1[N+](=O)[O-]	.	.	.	.	67.9	.	/
C/C(=N\NC(=O)c1nnn(-c2nonc2N)c1CN(C)c1ccccc1)c1ccccc1O	.	.	98	90	69	76	.
SMILES	Calb FLC	MPTP inh	CSC inhib	Beta cell apopt	Mdm2-MdmX inh	Mdm2-MdmX conf	Full FLuc ctr
CCOc1cc(/C=N/NC(=O)C(=O)N/N=C/c2ccc(O)c(OCC)c2)ccc1O	.	.	.	.	.	/	/
C[C@@H]1CN([C@H](C)CO)C(=O)CCCn2nncc2CO[C@@H]1CN(C)S(=O)(=O)c1ccc(C#N)cc1	/	.	/	/	/	/	/
CC1CCCCN1CCCNC(=O)CCCN1C(=O)c2cccnc2Sc2ccccc21 (stereo not drawn)	.	.	.	.	.	/	/
Cc1cccc2c1Sc1ccc(Cl)cc1CC2N1CCNCC1 (stereo not drawn)	.	/	101.6	/	100.2	.	46.4
O=S(=O)(c1ccc(Cl)cc1)c1snnc1-c1ccccc1	.	.	108	.	98	80	56
CCN(CCNCC(O)COc1ccccc1C(C)C)c1cccc(C)c1 (stereo not drawn)	.	.	100	.	68	41	75
COc1ccc(CN2C(=O)CSCC2=O)cc1OC	.	.	.	.	.	/	/
O=C(Nc1ccc(N2CCN(C(=O)c3ccco3)CC2)c(Cl)c1)c1cc2ccccc2o1	.	.	.	.	100	75	51
COc1ccc(-c2cc(C(=O)OCC(=O)c3c(N)n(C)c(=O)n(C)c3=O)c3ccccc3n2)cc1	.	.	.	.	.	/	/
CN(CC(=O)Nc1c(Cl)cccc1Cl)C(=O)c1cc(S(=O)(=O)N(C)C)ccc1N1CCCC1	.	.	.	.	.	/	/
O=Cc1c[nH]c2cccc(OCc3ccccc3)c12	/	.	/	/	57.4	53.0	63.9
O=C1c2cccc3c([N+](=O)[O-])ccc(c23)C(=O)N1c1ccc(Cl)cn1	.	.	112.0	.	100.3	100.2	53.7
COC(=O)CCCn1cc(CN2CC(N3CCN(Cc4cccc(C)c4)CC3)CS2(=O)=O)nn1 (stereo not drawn)	/	.	/	/	/	/	/
CCOc1ccccc1N1CCN(C(=O)CCNS(=O)(=O)c2ccccc2F)CC1	.	.	.	.	.	/	/
COC(=O)C1=C(C)N(Cc2ccccc2)C(=NCc2ccc3c(c2)OCO3)N[C@H]1c1ccccc1	/	.	.	.	56	.	/
O=C(NCc1ccccc1)C(c1ccco1)N(C(=O)c1csnn1)c1ccccc1 (stereo not drawn)	.	.	.	.	.	/	/
Cc1cccc(C)c1-n1nnnc1C1c2ccccc2C(=O)N1CCOc1ccccc1 (stereo not drawn)	/	.	/	/	/	/	/
c1ccc(C(c2ccccc2)N2CCN(c3nc4ccccc4n4cnnc34)CC2)cc1	.	/	.	108.1	67.9	.	/
COc1ccc(C(CC(=O)O)c2ccc3c(c2)OCO3)cc1 (stereo not drawn)	.	.	.	.	.	/	/
CCOC(=O)C(C)Oc1cccc2c(=O)n(CC(=O)NCc3ccco3)ccc12 (stereo not drawn)	.	.	.	.	51	58	63
Cc1cc(Oc2ccccc2)nc(SCC(=O)Nc2ccccc2)n1	.	.	.	.	.	/	/
COc1cccc(NC(=O)Nc2nnc(CC(=O)NCc3ccccc3)s2)c1	.	.	.	.	56	51	.
Cc1cc(C)n(CCC(=O)N/N=C/c2c(O)ccc3ccccc23)n1	.	.	.	93	73	78	52
COC(=O)c1ccccc1OC(=O)c1cccnc1	.	.	.	.	.	/	/
COc1cc(NC(=O)CCc2nnc3ccc(N4CCN(C)CC4)nn23)cc(OC)c1	/	.	.	.	.	/	/

Bioassay records deposited in PubChem by several laboratories.
